The test system of experiment [1] is MCC-26. In words: qHTS assay to identify novel small-molecules to repurpose for Merkel cell carcinoma treatment (AID 1296009). Note: nearly all actives have a fitted effect of over 60% in size. Note: potency is the fitted concentration of half-maximal effect. The following applies: MCC and control cell lines, CellTiter-Glo viability, 72 h; series mostly up to 46 µM. Put shortly:
(§1)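 After compound transfer in DMSO, plates were kept 72 hr at 37 degree celsius. Luminescent ATP signal from CellTiter-Glo served as viability measure, normalized against DMSO and no-cell controls.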

Experiment [2] deals with MKL-1. The experiment is described as above. As to conditions: MCC and control cell lines, CellTiter-Glo viability, 72 h; series mostly up to 46 µM. Put shortly: as §1
(In general: Cellular ATP, detected with luciferase, serves as a proxy for viable cell number.)

Experiment [3] deals with MKL-2. Described as above. As to conditions: MCC and control cell lines, CellTiter-Glo viability, 72 h; series mostly up to 46 µM. In short, it runs like this:
as §1

The subject of experiment [4] is NIH3T3. The description is as above. As to conditions: MCC and control cell lines, CellTiter-Glo viability, 72 h; at 44.8 µM (top of the series) unless noted. Put shortly: as §1
The test system of experiment [5] is UISO. The experiment is described as above. As to conditions: MCC and control cell lines, CellTiter-Glo viability, 72 h; series mostly up to 46 µM. In short, it runs like this: as §1
The test system of experiment [6] is WaGa. The description is as above. As to conditions: MCC and control cell lines, CellTiter-Glo viability, 72 h; series mostly up to 46 µM. In short, it runs like this: as §1
In experiment [7] the test system is C33A. In words: Primary qHTS to identify gynecologic anti-cancer compounds using libraries of approved drugs and bioactive compounds (AID 1345084). Note: nearly all actives have a fitted effect of over 55% in size. The following applies: Gynecologic cancer cell panel viability, ATPlite luminescence, 48 h; series mostly up to 57.5 µM. In short, it runs like this: (§2)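 Cells, 1,000 per well, were allowed to settle for 16 h at 37 C before compound addition. Five concentrations were tested for 48 h, and viability was read by ATPlite luminescence after 15 min at room temperature.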
A general note: In qHTS, concentration-response curves come from the screen itself.

The subject of experiment [8] is CASKI. The description is as above. The following applies: Gynecologic cancer cell panel viability, ATPlite luminescence, 48 h; series mostly up to 57.5 µM. Put shortly: as §2
Experiment [9] relates to Es-2. The experiment is described as above. As to conditions: Gynecologic cancer cell panel viability, ATPlite luminescence, 48 h; series mostly up to 57.5 µM. In short, it runs like this: as §2
The test system of experiment [10] is CAOV3. The experiment is described as above. The following applies: Gynecologic cancer cell panel viability, ATPlite luminescence, 48 h; series mostly up to 57.5 µM. In short, it runs like this: as §2

Inconclusive results are not listed. Active and inactive are the calls of the source. Calls come from the whole dose curve; as a rule, active = well fitted curve in the direction sought with a large enough effect; inconclusive = small, poorly fitted or top-dose-only effect, or another doubt; inactive = no such curve, though single readings can be large; an effect the other way counts as inactive or inconclusive.

This is an account of results in PubChem BioAssay (NCATS).

On to `C[C@H]([C@H](O)CCC(C)(C)O)[C@H]1CC[C@@]2(O)C3=CC(=O)[C@@H]4C[C@@H](O)[C@@H](O)C[C@]4(C)[C@@H]3CC[C@]12C`, for which the Potency result in [1], in experiment [2], in [3], in experiment [5] and in [6] was “inactive” in each case. Further, the compound was called inactive in experiment [4].

Turning to `O=C(N[C@H]1CN2CCC1CC2)c1ccc(Cl)cc1`, the Potency result in [1], in experiment [2], in [3], in [5], in [6] and in experiment [7] was “inactive” each time. Besides, the Potency entry in experiment [8] and in [9] was “inactive” in each case. Further, the call in [4] was inactive.

With `CCN1C[C@]2(OC(=O)c3ccccc3NC(C)=O)CC[C@H](OC)[C@@]34[C@H]5CC6[C@@H](OC)C[C@](O)(C(C[C@@H]23)[C@@H]14)[C@@]5(O)[C@@H]6OC`, the Potency result in experiment [1], in [2], in experiment [3], in experiment [5] and in [6] was “inactive” throughout. Besides, the result in [4] was inactive.

On to `c1ccc(CCCN2CCN(CCOC(c3ccccc3)c3ccccc3)CC2)cc1`, for which the Potency result in experiment [1] and in [2] was “inactive” throughout. Further, the Potency in experiment [3] was 20.9 µM (active).

`CC(C)(C)[C@]1(O)C[C@@H]2OC(=O)C[C@@]23C(=O)O[C@@H]2OC(=O)[C@H](O)C213` (stereo partly specified): the Potency result in experiment [1], in experiment [2], in experiment [3], in [5] and in experiment [6] was “inactive” in each case. For the same compound, the compound was classed as inactive in experiment [4].

Regarding `O=[N+]([O-])c1c(Cl)c(Cl)cc(Cl)c1Cl`, the Potency result in experiment [1], in [2], in experiment [3], in [5], in [6] and in experiment [7] was “inactive” each time. The Potency entry in [8] and in experiment [9] was “inactive” each time. Also, the outcome in experiment [4] was “inactive [at 92 µM]”.

`O=[N+]([O-])c1ccc([As](=O)(O)O)cc1`: the Potency entry in experiment [1], in experiment [2], in [5], in experiment [6], in [7] and in [10] was “inactive” in each case. Moreover, the Potency entry in [8] and in experiment [9] was “inactive” throughout. For the same compound, in experiment [3], the Potency is 8.41 µM (active). The outcome in experiment [4] was inactive.

On to `CCOC(=O)c1cncn1[C@H](C)c1ccccc1`, for which the Potency entry in [1], in experiment [2], in [3], in experiment [5] and in experiment [6] was “inactive” in each case. Also, the call in experiment [4] was inactive.

`O=C(Oc1ccc([N+](=O)[O-])cc1)N1CCN(Cc2cccc(Oc3ccccc3)c2)CC1`: the Potency entry in experiment [1], in experiment [2], in [3], in experiment [5], in experiment [6] and in experiment [7] was “inactive” in each case. Besides, the Potency result in [8] and in experiment [9] was “inactive” each time. Moreover, the compound was called inactive in experiment [4].

For `c1cc2c(cc1[C@H]1OC[C@H]3[C@H]1CO[C@H]3c1ccc3c(c1)OCO3)OCO2`, the Potency result in experiment [1], in [2], in experiment [3], in experiment [5] and in experiment [6] was “inactive” in each case. In experiment [4], the call was inactive.

As for `CC[N+]1(CCOC(=O)C(O)(c2ccccc2)c2ccccc2)CCCCC1`, the Potency entry in experiment [1], in experiment [2], in [3], in experiment [5], in experiment [6] and in experiment [7] was “inactive” throughout. Further, the Potency entry in experiment [8] and in experiment [9] was “inactive” each time. Further, the call in experiment [4] was inactive.

Turning to `N=c1c2c(-c3ccccc3)c(-c3ccccc3)n(Cc3ccccc3)c2ncn1C1CCC(O)CC1` (stereo unspecified), the Potency result in [1] was “inactive”. Also, the Potency is 18.7 µM (active) in experiment [2], 14.8 µM (active) in experiment [3], 3.72 µM (active) in experiment [5] and 2.64 µM (active) in experiment [6].

Turning to `Nc1c(Cl)c(Cl)c(Cl)c(Cl)c1Cl`, the Potency result in experiment [1], in experiment [2], in experiment [3], in [5], in [6] and in experiment [7] was “inactive” throughout. Further, the Potency entry in experiment [8] and in [9] was “inactive” throughout.

On to `COc1cccc2c1[C@]13CCN(CC4CC4)[C@H](C2)[C@]1(OC)CCC(=O)C3`, for which the Potency entry in experiment [1], in [2], in experiment [3], in experiment [5] and in experiment [6] was “inactive” throughout.

`C=C[C@@H]1CN2CCC1C[C@H]2[C@H](O)c1ccnc2ccccc12` (stereo partly specified): the Potency result in [1], in [2], in experiment [3], in [5] and in experiment [6] was “inactive” throughout.

Regarding `C1CCC(NC2CCCCC2)CC1`, the Potency result in [1], in [2], in experiment [3], in experiment [5], in experiment [6] and in [7] was “inactive” each time. For the same compound, the Potency result in experiment [10], in experiment [8] and in experiment [9] was “inactive” throughout.

As for `C#CC1(O)CCC2C3CCC4=CC(=O)CCC4(C)C3CCC21C` (stereo unspecified), the Potency entry in experiment [1], in experiment [2], in experiment [3], in [5] and in [6] was “inactive” each time.

As for `CC[C@@]1(O)C(=O)OCc2c1cc1n(c2=O)Cc2cc3ccccc3nc2-1`, the Potency in experiment [1] is 74.3 nM (active); in [2], 0.0332 µM (active); in experiment [3], 0.0743 µM (active); in experiment [5], 0.0296 µM (active); in experiment [6], 0.0209 µM (active).

As to `CC(=CCCC1=CCC(C2=CC(=O)OC2O)OC1O)CCC1=C(C)CCCC1(C)C` (stereo unspecified), the Potency result in experiment [1], in experiment [2], in [3], in [5] and in [6] was “inactive” throughout.

On to `CC(O)CN1CCN(CC(=O)[O-])CCN(CC(=O)[O-])CCN(CC(=O)[O-])CC1.[Gd+3]` (stereo unspecified), for which the Potency entry in experiment [1], in [2], in experiment [3], in experiment [5], in [6] and in [7] was “inactive” throughout. In addition, the Potency entry in experiment [8] and in experiment [9] was “inactive” in each case.

Consider `c1cc2ccc3cccc4ccc(c1)c2c34`, for which the Potency result in experiment [1], in experiment [2], in experiment [3], in [5], in experiment [6] and in [7] was “inactive” in each case. Further, the Potency entry in experiment [10], in [8] and in experiment [9] was “inactive” in each case.

Turning to `COc1ccc(CC2NCCc3cc(OC)c(OC)cc32)cc1OC` (stereo unspecified), the Potency entry in [1], in experiment [2], in [3], in [5] and in experiment [6] was “inactive” each time.

Take `CCOCCOC(C)=O`: the Potency entry in experiment [1], in experiment [2], in [3], in [5], in [6] and in experiment [7] was “inactive” in each case. Further, the Potency entry in [8] and in experiment [9] was “inactive” throughout.

With `O=c1cccc2n1CC1CNC[C@H]2C1`, the Potency entry in experiment [1] and in experiment [5] was “inactive” in each case. Moreover, the figures for the Potency in [2], in [3] and in [6] were 14.8 µM (active), 2.64 µM (active) and 2.35 µM (active), respectively.
